The panel holds about 83,000 compounds, 20% with a hit somewhere; the sample as a whole holds those more often.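 Cells were grown in 96-well plates and exposed to the test compound at a single concentration for 48 hours; results are reported as percent growth, with values below 10 considered active.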 Unmarked numbers belong to inactive results. Calls of active or inactive are those of the source.
What follows are compounds tested on SW-620 colon (assay: NCI-60 one-dose screen, 48 h (100 = growth as untreated, 0 = no growth, -100 = all killed)). Details: 10 µM unless noted.
Description: Growth inhibition of the SW-620 human tumor cell line is measured as a screen for anti-cancer activity. Cells are grown in 96 well plates and exposed to the test compound for 48 hours. Compounds are tested at a single concentration, which is 10^-5 M for most compounds. The reported endpoint is percent growth (GI% or GIPRCNT), where numbers from 0 - 100% represent growth inhibition, and numbers from -100% - 0 represent cell death. For example, a value of 40 represents 60% growth inhibition. A value of 0 means no net growth occurred over the course of the experiment. A value of -40 indicates 40% of cells at the beginning of the experiment died by the end of the experiment. A value of -100 means all cells are dead at the end of the experiment.
NCI-60 Human Tumor Cell Lines Screen was performed using the standard one-dose NCI protocol, which is described in more detail at https://dtp.cancer.gov/discovery_development/nci-60/default.htm.
Compounds with GIPRCNT values below 10 were considered active. Activity score was based on GIPRCNT using the following formula: […]
Score is 0 for GIPRCNT values of 100 or above, 50 for GIPRCNT values of 0, and 100 for GIPRCNT values of -100.

Question: How did the growth turn out when `CSc1nc(N)c2c(n1)NC(c1ccccc1)C1CCc3ccccc3C1=N2` (stereo not given) was run?
Answer: The growth was 67.7%.

Question: For `CCOc1ccc(-c2cc(C3(S(=O)(=O)c4ccc(C)cc4)CC=CC3)on2)cc1`, which growth is on record?
Answer: The growth was 89.4%.

Question: With `O=C(CN1C(=O)c2ccccc2S1(=O)=O)Nc1nc(-c2cc3ccccc3oc2=O)cs1` as the compound, how does the growth read?
Answer: Its growth is 103%.

Question: Which growth does the source give for `COC(=O)c1c(C)nc(C)c2c1C(=O)C(Br)=C(NCCN1CCOCC1)C2=O` here?
Answer: Its growth is 92.1%.

Question: Which growth does the source give for `COc1ccc(S(=O)(=O)N(C)c2oc(-c3ccc(Cl)cc3)nc2C#N)cc1` here?
Answer: The growth was 43.3%.

Question: With `CCOC(=O)/C(=C/c1ccc([N+](=O)[O-])cc1)C(=O)c1ccccc1` as the compound, how does the growth read?
Answer: Its growth is 6.12% (active).

Question: With `CCOC(=O)CCC(=O)P(=O)(O)O` as the compound, how does the growth read?
Answer: Its growth is 96.5%.

Question: For `COc1nc2ccccc2cc1/C=C1/C=C(c2ccccc2)NC1=O`, which growth is on record?
Answer: The growth was 27.7%.

Question: `O=c1c(/C=C/c2c(O)ccc3ccccc23)nnc2sc(-c3cccc([N+](=O)[O-])c3)nn12` was tested. Which growth did it give?
Answer: Its growth is 32.5%.

Question: Which growth does the source give for `CC1=C2[C@@H](CC1)[C@]1(C)O[C@@](C(C)C)(C[C@H]1OC(=O)CO)[C@H]2OC(=O)CCCc1ccccc1` here?
Answer: Its growth is 77.3%.

Question: With `COc1cc(OCc2cccc(-c3ccc4c(c3)OCCO4)c2C)cc(OC)c1C=O` as the compound, how does the growth read?
Answer: Its growth is 70.2%.

Question: How did the growth turn out when `COc1ccc(S(=O)(=O)NC2c3ccccc3CC2O)cc1OC` (stereo not given) was run?
Answer: Its growth is 100%.

Question: How did the growth turn out when `Nc1nc(N)c2c(n1)NC(c1ccc3c(c1)OCO3)CC(c1cccc(Nc3ccncc3)c1)=N2` (stereo not given) was run?
Answer: Its growth is 58%.

Question: With `CN(C)CC1C(=O)O[C@H]2[C@H]1CC/C(COC(=O)NCc1ccc(Cn3c(=O)sn(CCCI)c3=O)cc1)=C\CC[C@@]1(C)O[C@@H]21` (stereo not given in full) as the compound, how does the growth read?
Answer: The growth was -74.9% (active).

Question: With `COc1ccc(-c2nc(SCCC(C)C)nc(N/N=C(/C)c3ccc(N)cc3)c2C#N)cc1` as the compound, how does the growth read?
Answer: Its growth is 95.2%.

Question: How did the growth turn out when `O=C1c2c(c3c4cc(F)ccc4oc3c3[nH]c4ccccc4c23)C(=O)N1O` was run?
Answer: Its growth is 31.6%.

Question: With `C#C[C@]1(O)CC[C@H]2[C@@H]3CC=C4c5sc(-c6ccccc6)nc5CC[C@]4(C)[C@H]3CC[C@@]21C` as the compound, how does the growth read?
Answer: Its growth is 89.9%.

Question: With `COc1c(O[C@@H]2OC(CO)[C@H](O)[C@H](O)C2O)cc2oc3cc(O)c(CC=C(C)C)c(O)c3c(=O)c2c1CC=C(C)C` (stereo not given in full) as the compound, how does the growth read?
Answer: Its growth is 104%.

Question: `COC(=O)[C@@H](Cc1c[nH]c2ccccc12)NC(=O)[C@H](Cc1ccccc1)NCc1ccncc1` was tested. Which growth did it give?
Answer: Its growth is 104%.

Question: `O=c1c(Cc2ccc(F)cc2)cc(-c2ccccc2)nn1C/C(=N/O)c1ccccc1` was tested. Which growth did it give?
Answer: Its growth is 58.7%.

Question: Which growth does the source give for `CC(CN)[C@@H]1CC[C@]2(CO)CC[C@]3(C)[C@H](CC[C@@H]4[C@@]5(C)CCC(NCCO)C(C)(C)[C@@H]5CC[C@]43C)[C@@H]12` (stereo not given in full) here?
Answer: Its growth is -60.9% (active).

Question: How did the growth turn out when `CCN1C(=O)N(CC)C2C1NN=c1s/c(=C\c3ccccc3)c(=O)n12` (stereo not given) was run?
Answer: Its growth is 18.8%.

Question: How did the growth turn out when `CCN1C(=O)N(CC)C2C1NN=c1s/c(=C3\C(=O)N(C)c4ccccc43)c(=O)n12` (stereo not given) was run?
Answer: The growth was 28.3%.

Question: Which growth does the source give for `C=C1C(=O)O[C@H]2[C@H]1CC/C(COC(=O)NCc1ccc(Cn3c(=O)sn(CCCC)c3=O)cc1)=C\CC[C@@]1(C)O[C@@H]21` here?
Answer: The growth was -47% (active).

Question: For `O=C(Nc1cccc(Cn2c(=O)[nH]c3ccc(Oc4ncccn4)cc3c2=O)c1)c1cccc(Cl)c1`, which growth is on record?
Answer: The growth was 83.3%.

Question: Which growth does the source give for `CC(=O)O[C@H]1CC[C@@]2(C)C(=CC[C@@H]3[C@@H]2CC[C@]2(C)C(Cl)=C(c4nc5ccc(Cl)cn5c4NC(C)(C)C)C[C@@H]32)C1` here?
Answer: The growth was 98.3%.

Question: With `CC1OC(C(=O)N2CCN(CCO)CC2)CC1COC1CCCCC1` (stereo not given) as the compound, how does the growth read?
Answer: The growth was 101% [50 µM].

Question: With `CCOC(=O)c1cnc2sc(-c3ccc(OC)cc3)nc2c1Cl` as the compound, how does the growth read?
Answer: Its growth is 114%.

Question: Which growth does the source give for `Cc1cc(C(=O)Nc2cc(Nc3ncccc3-c3ncnc4nc[nH]c34)ccc2F)cc(C(C)(C)C#N)c1` here?
Answer: Its growth is 34.3%.

Question: How did the growth turn out when `Cc1cc2nc(C(Cl)Cl)nc(-c3ccccc3)n2n1` was run?
Answer: The growth was 29.6%.

Question: `COc1cc(-c2ccc(-c3ccc(C(=N)N)s3)s2)cc(OC)c1OC` was tested. Which growth did it give?
Answer: Its growth is -15.5% (active).

Question: Which growth does the source give for `CC(=O)Cc1nsc(NC(=O)c2cc(-c3cc(Cl)ccc3Cl)oc2C)n1` here?
Answer: The growth was 107%.

Question: With `CCN1C(=O)N(CC)C2C1NN=c1s/c(=C\c3ccc(F)cc3)c(=O)n12` (stereo not given) as the compound, how does the growth read?
Answer: Its growth is 19.6%.

Question: `NC(=O)[C@@H]1Cc2ccccc2CN1C(=O)c1ccc2c(c1)Cc1ccccc1-2` was tested. Which growth did it give?
Answer: Its growth is 110%.

Question: How did the growth turn out when `CN1CCN(Cc2ccc(NC(=O)c3cncc(C#Cc4c(N)ncc5c(F)cccc45)c3)cc2C(F)(F)F)CC1` was run?
Answer: Its growth is -51.9% (active).

Question: Which growth does the source give for `C#CCOc1cccc(-c2ncnc3cc(NC(=O)CCl)ccc23)c1` here?
Answer: The growth was -58.6% (active).

Question: `CN1CCN(Cc2ccc(NC(=O)c3cc(C#Cc4cnc(N)c5ncccc45)n(C)n3)cc2C(F)(F)F)CC1` was tested. Which growth did it give?
Answer: Its growth is 88.1%.

Question: For `CCn1c2ccccc2c2cc(C(O)c3cccc4ncccc34)ccc21` (stereo not given), which growth is on record?
Answer: The growth was 26.8%.

Question: How did the growth turn out when `CN(C)C(=O)OCc1ccc2c(Cl)cc(Cl)c(O)c2n1` was run?
Answer: The growth was 25.7%.

Question: `CCCNNC(=O)c1ccc(CNC(=O)/C=C/c2ccccc2)cc1` was tested. Which growth did it give?
Answer: Its growth is 22.9% [2.5 µM].

From PubChem BioAssay (NCI)
